Data from PubChem BioAssay AID1159580 (chemical genetic matrix, 2015).
“And” between values parts separate entries of the source, which are not always exact repeats. Equal values may be shown once. Screen size: about 5,500 compounds; about 2,000 (36%) were called active. Roughly 18% stayed inconclusive and do not appear here. Cut-off read from the data, not from the text of the source: active = normalized growth mostly below about 0.91 (no sharp cut-off); inconclusive = no clear call, values can overlap the other calls; inactive = mostly above about 0.92. Some of the results follow.

Experiment: chemical genetic growth profiling, strain panel (AID 1159580);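 note: tested at 20 µM; growth read once vehicle control cultures reached saturation at 30 °C; 1 = growth at the plate median or of vehicle wells; lower values mean less growth of the strain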
Settings: S. cerevisiae deletion strains, growth OD

Measured: normalized growth

CC(C)[C@@H]1CC[C@@H](C)C[C@H]1O
inactive: locus YAL021C, strain ccr4, stronger effect = lower value 0.968 | locus YAL026C, strain drs2, stronger effect = lower value 0.987 | locus YAL030W, strain snc1, stronger effect = lower value 0.984 | locus YBL061C, strain skt5, stronger effect = lower value 1.01 | locus YBR009C, strain hhf1, stronger effect = lower value 0.998 | locus YBR021W, strain FUR4, stronger effect = lower value 1.03 | locus YBR023C, strain chs3, stronger effect = lower value 1.01 | locus YBR171W, strain sec66, stronger effect = lower value 0.973 | locus YBR229C, strain ROT2, stronger effect = lower value 1.01 | locus YBR231C, strain swc5, stronger effect = lower value 0.988 | locus YBR279W, strain paf1, stronger effect = lower value 0.998 | locus YCL011C, strain gbp2, stronger effect = lower value 0.982 | locus YCL016C, strain dcc1, stronger effect = lower value 0.995 | locus YCL029C, strain bik1, stronger effect = lower value 1.01 | locus YCL061C, strain MRC1, stronger effect = lower value 0.986 | locus YCL069W, strain vba3, stronger effect = lower value 0.973 | locus YCR088W, strain abp1, stronger effect = lower value 0.979 | locus YDL005C, strain med2, stronger effect = lower value 0.98 | locus YDL035C, strain GPR1, stronger effect = lower value 1.02 | locus YDL040C, strain nat1, stronger effect = lower value 0.979 | locus YDL074C, strain BRE1, stronger effect = lower value 0.997 | locus YDL101C, strain DUN1, stronger effect = lower value 1.01 | locus YDL134C, strain PPH21, stronger effect = lower value 1.01 | locus YDL185W, strain tfp1, stronger effect = lower value 1.02 | locus YDL192W, strain arf1, stronger effect = lower value 1.02 | locus YDR001C, strain nth1, stronger effect = lower value 0.978 | locus YDR069C, strain doa4, stronger effect = lower value 0.992 | locus YDR101C, strain arx1, stronger effect = lower value 0.996 | locus YDR137W, strain rgp1, stronger effect = lower value 0.898 | locus YDR150W, strain NUM1, stronger effect = lower value 1.01 | locus YDR159W, strain sac3, stronger effect = lower value 0.964 | locus YDR162C, strain NBP2, stronger effect = lower value 1.02 | locus YDR195W, strain ref2 0.986 | locus YDR297W, strain sur2, stronger effect = lower value 0.984 | locus YDR318W, strain mcm21, stronger effect = lower value 1.02 | locus YDR334W, strain swr1, stronger effect = lower value 0.951 | locus YDR335W, strain msn5, stronger effect = lower value 0.984 | locus YDR388W, stronger effect = lower value 1.01 | locus YDR392W, strain spt3, stronger effect = lower value 0.958 | locus YDR502C, strain sam2, stronger effect = lower value 1.01 | locus YEL003W, strain gim4, stronger effect = lower value 0.989 | locus YEL037C, strain rad23, stronger effect = lower value 0.968 | locus YEL061C, strain CIN8 (second series), stronger effect = lower value 0.963 | locus YEL061C, strain CIN8, stronger effect = lower value 1.01 | locus YER015W, strain faa2, stronger effect = lower value 0.996 | locus YER016W, strain bim1, stronger effect = lower value 0.992 | locus YER110C, stronger effect = lower value 1.03 | locus YER111C, strain swi4, stronger effect = lower value 0.961 | locus YER155C, strain BEM2 (second series), stronger effect = lower value 0.94 | locus YER155C, strain BEM2, stronger effect = lower value 1.01 | locus YER167W, strain BCK2, stronger effect = lower value 1.02 | locus YFR010W, strain ubp6, stronger effect = lower value 0.989 | locus YGL078C, strain dbp3, stronger effect = lower value 1.02 | locus YGL086W, strain mad1, stronger effect = lower value 1.01 | locus YGL167C, strain pmr1, stronger effect = lower value 1 | locus YGL173C, strain kem1, stronger effect = lower value 0.999 | locus YGL227W, strain vid30, stronger effect = lower value 0.981 | locus YGL240W, strain doc1, stronger effect = lower value 0.995 | locus YGL248W, strain PDE1, stronger effect = lower value 0.992 | locus YGL253W, strain hxk2, stronger effect = lower value 0.995 | locus YGR078C, strain PAC10, stronger effect = lower value 0.975 | locus YGR135W, strain pre9, stronger effect = lower value 1.04 | locus YGR229C, strain SMI1, stronger effect = lower value 1.03 | locus YGR252W, strain gcn5, stronger effect = lower value 1.03 | locus YHR013C, strain ard1, stronger effect = lower value 1.03 | locus YHR027C, strain rpn1, stronger effect = lower value 0.996 | locus YHR030C, strain SLT2, stronger effect = lower value 1.01 and 0.979 | locus YHR079C, strain IRE1 (second series), stronger effect = lower value 1.01 | locus YHR079C, strain IRE1, stronger effect = lower value 0.991 | locus YHR094C, strain hxt1, stronger effect = lower value 1.02 | locus YHR129C, strain ARP1, stronger effect = lower value 1.01 | locus YHR142W, strain chs7, stronger effect = lower value 0.988 | locus YHR200W, strain rpn10, stronger effect = lower value 1.02 | locus YIL066C, strain RNR3, stronger effect = lower value 0.994 | locus YIL073C, strain SPO22, stronger effect = lower value 1.09 | locus YIL125W, strain kgd1, stronger effect = lower value 1.01 | locus YIR030C, strain dcg1, stronger effect = lower value 1.01 | locus YJL092W, strain hpr5, stronger effect = lower value 0.977 | locus YJL095W, strain BCK1 (second series), stronger effect = lower value 0.986 | locus YJL095W, strain BCK1, stronger effect = lower value 0.972 and 0.985 | locus YJL115W, strain asf1, stronger effect = lower value 0.981 | locus YJL129C, strain trk1, stronger effect = lower value 0.937 | locus YJL134W, strain LCB3, stronger effect = lower value 1.01 | locus YJL154C, strain vps35, stronger effect = lower value 0.972 | locus YJL164C, strain tpk1, stronger effect = lower value 0.998 | locus YJL166W, strain qcr8, stronger effect = lower value 0.986 | locus YJL168C, strain set2, stronger effect = lower value 1.01 | locus YJL187C, strain SWE1 (second series), stronger effect = lower value 0.984 | locus YJL187C, strain SWE1, stronger effect = lower value 0.99 | locus YJR043C, strain POL32, stronger effect = lower value 1.02
